Values without a mark were called inactive. Inconclusive results are not listed. Entries that show only a call come without a potency. Active and inactive are the calls of the source. Unless noted, the call rests on the fitted dose curve; in most records, active means well fitted curve in the direction sought with a large enough effect; inconclusive means small, poorly fitted or top-dose-only effect, or another doubt; inactive means no such curve, though single readings can be large; an effect the other way counts as inactive or inconclusive.
Tests used:
[1] = molecular target: Beta-2 adrenergic receptor (Homo sapiens) (UniProt P07550); assay: qHTS validation assay of beta-arrestin-biased ligands of beta2-adrenergic receptor (AID 485366)
Procedure, shortened: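 Arrestin-recruitment (Tango) reporter: ligand-bound beta2-AR recruits beta-arrestin, releasing tTA, which upregulates luciferase. Titrations of up to 46 microM incubated 18 hr at 37 degrees C before luminescent readout.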

[2] = Quantitative high throughput screen for delayed death inhibitors of the malarial parasite plastid, 96 hour incubation (AID 488745);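 further: luciferase-expressing P. falciparum in erythrocytes at 2% hematocrit and 0.1% parasitemia; series mostly up to about 29 µM; nearly all actives have a fitted effect of over 70% in size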
Procedure, shortened: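 Growth of reporter-bearing P. falciparum in red cells is measured after 96 h with compound, covering two erythrocytic cycles. Luminescence from the integrated luciferase serves as the growth signal.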

[3] = Quantitative high throughput screen for delayed death inhibitors of the malarial parasite plastid, 48 hour incubation (AID 488752); further: nearly all actives have a fitted effect of over 65% in size
Procedure, shortened: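 One parasite generation (48 h, 37 C, 5% CO2) of luciferase-reporter P. falciparum in erythrocytes is run with test compound; decreased luminescence indicates inhibited growth.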

[4] = molecular target: Thioredoxin reductase 1, cytoplasmic (Rattus norvegicus) (UniProt O89049); assay: qHTS Assay for Substrates of Mammalian Selenoprotein Thioredoxin Reductase 1 (TrxR1) (AID 488772);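 further: NADPH fluorescence in the first read after selenite addition and not the 8 min delta; series mostly up to about 57 µM; a drop in NADPH fluorescence below the no-compound background marks a TrxR1 substrate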
Procedure, shortened: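 Quantitative HTS in Tris-HCl buffer at pH 7.5 with EDTA and Tween-20, using rat TrxR1, 400 uM NADPH and 400 uM selenite (final). A fall in initial NADPH fluorescence relative to background marked substrate behaviour.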

[5] = molecular target: M-phase phosphoprotein 8 (Homo sapiens) (UniProt Q99549); assay: qHTS Validation Assay for Inhibitors for MPP8 Chromodomain Interactions with Methylated Histone Tails (AID 488949);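 further: AlphaScreen signal from MPP8 chromodomain bound to biotinylated H3K9me3 peptide; top concentration of the series differs between compounds; nearly all actives have a fitted effect of over 55% in size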
Procedure, shortened: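 MPP8 (50 nM) was preincubated with biotinylated H3(1-18)K9me3 peptide (50 nM) in PBS pH 7.4, 0.01% Tween-20 for 30 min at room temperature, then with compounds for 30 min; binding was detected by AlphaScreen.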

[6] = molecular target: Chromobox protein homolog 1 (Homo sapiens) (UniProt P83916); assay: qHTS Validation Assay for Inhibitors of HP1-beta Chromodomain Interactions with Methylated Histone Tails (AID 488953); further: nearly all actives have a fitted effect of over 50% in size; further: potency means the concentration at half of the fitted maximal effect
Procedure, shortened: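 Measured as loss of AlphaScreen luminescence from streptavidin donor and nickel acceptor beads (10 ug/mL final) bridging HP1-beta and biotin-H3(1-18)K9me3, each 50 nM. Compounds met the preassembled complex for 30 min at RT.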

[7] = molecular target: Methanococcus maripaludis chaperonin (MmCpn) (UniProt Q6LX38); assay: High-Throughput Screening for Modulators of Cytosolic Chaperonin Activity: MmCpn Primary Screen (AID 488978);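 further: 50 nM MmCpn enzyme hydrolysing 30 µM ATP at 37 °C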
Procedure, shortened: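 MmCpn (50 nM final) was preincubated with compound 5 min at RT, then 30 uM ATP (final) was added and the reaction ran 10 min at 37C. ADP produced was detected by Transcreener HTRF (ex 320 nm; em 590/665 nm).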

[8] = molecular target: Transient receptor potential cation channel subfamily V member 1 (Homo sapiens) (UniProt Q8NER1); assay: HTS Assay for Compounds that Act as Enhancers of the Vanilloid Receptor 1 (AID 488979)
Procedure, shortened: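 Calcium influx kinetics via Fluo-8 (480/520 nm) in TRPV1-expressing cells, 2000/well cultured overnight at 35.5C. Compound-alone read 3 min (agonist phase), followed by EC20 capsaicin challenge for 2 min (enhancer phase).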

[9] = molecular target: Thyrotropin receptor (Homo sapiens) (UniProt P16473); assay: qHTS Assay for Antagonists of the Thyroid Stimulating Hormone Receptor (AID 488980); further: series mostly up to about 58 µM
Procedure, shortened: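 HEK293 cells transfected with human TSHR, suspended in HEPES-buffered HBSS with 70 uM RO 20-1724, were treated with compounds plus TSH at EC80 (4 nM final). cAMP was measured by competitive HTRF (cryptate anti-cAMP antibody, cAMP-d2 acceptor).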

[10] = molecular target: D(1A) dopamine receptor (Homo sapiens) (UniProt P21728); assay: HTS Assay for Allosteric Agonists of the Human D1 Dopamine Receptor: Primary Screen for Agonists (AID 488981)
Procedure, shortened: (§1)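 Calcium flux in an inducible, force-coupled HEK293 Trex D1 line (overnight at 30 C): agonist mode is the 180 s kinetic read after compound; potentiator mode is the following 180 s read after dopamine at EC20.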

[11] = molecular target: D(1A) dopamine receptor (Homo sapiens) (UniProt P21728); assay: HTS Assay for Allosteric Agonists of the Human D1 Dopamine Receptor: Primary Screen for Potentiators (AID 488982)
Procedure, shortened: as §1

[12] = molecular target: D(1A) dopamine receptor (Homo sapiens) (UniProt P21728); assay: HTS Assay for Allosteric Agonists of the Human D1 Dopamine Receptor: Primary Screen for Antagonists (AID 488983);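 further: calcium flux response to an EC80 dopamine challenge measured with no-wash dye; nearly all actives have a fitted effect of over 65% in size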; further: potency means the concentration at half of the fitted maximal effect
Procedure, shortened: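 Screening of inducible HEK293 T-REx D1 cells: compound first, EC80 dopamine 180 s later, each phase read kinetically for calcium over 180 s.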

[13] = Validation screen for small molecules that induce genotoxicity in human embryonic kidney (HEK293T) cells expressing luciferase-tagged ELG1 (AID 493106)
Procedure, shortened: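 Reporter-gene quantitative HTS in HEK293T cells carrying luciferase-tagged ELG1, whose level climbs under genotoxic stress. Compound exposure lasts 16 hr at 37 °C before luciferase detection.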

[14] = molecular target: ATPase family AAA domain-containing protein 5 (Homo sapiens) (UniProt Q96QE3); assay: Validation screen for small molecules that inhibit ELG1-dependent DNA repair in human embryonic kidney (HEK293T) cells expressing luciferase-tagged ELG1 (AID 493107);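 further: cells co-treated with the DNA-damaging agent 5-fluorouridine alongside compound; series mostly up to about 46 µM; inhibitors lower the ELG1-luciferase luminescence signal; nearly all actives have a fitted effect of over 70% in size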
Procedure, shortened: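 Quantitative HTS in HEK293T cells carrying luciferase-tagged ELG1, stimulated with 5-fluorouridine alongside compound for 16 hr. Loss of luciferase signal marks inhibition of ELG1 response.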

[15] = molecular target: Thyrotropin-releasing hormone receptor (Homo sapiens) (UniProt P34981); assay: qHTS for Small Molecule Agonists and Allosteric Enhancers of Human TRH Receptor: Validation Screen for Agonists (AID 493127;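 active means calcium activation more than 3 SD above the typical response in the agonist read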;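 further: intracellular calcium rise by fluo-8 fluorescence before TRH EC20 addition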); conditions: TRH receptor agonist cell assay; at 2 µM; active compounds read high
Procedure, shortened: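 Gq-coupled calcium mobilization in TRHR cells after compound addition, monitored kinetically with fluo-8 dye on an FDSS reader.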

[16] = molecular target: Flap endonuclease 1 (Homo sapiens) (UniProt P39748); assay: qHTS Validation Assay for the Inhibitors of Human Flap endonuclease 1 (FEN1) (AID 488816)
Procedure, shortened: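 Readings taken at 0 and 15 min after starting the reaction with 50 nM (final) substrate supplied the signal. Compounds had first sat with 10 nM FEN1 reagent for 15 min at room temperature. Values come from Hill-equation concentration-response fits.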

[17] = molecular target: Tyrosyl-DNA phosphodiesterase 1 (Homo sapiens) (UniProt Q9NUW8); assay: Confirmation Assay for Inhibitors of Tyrosyl-DNA Phosphodiesterase (TDP1) (AID 489007); conditions: recombinant human TDP1 enzymatic activity, dose-response; further: potency means the concentration at half of the fitted maximal effect; nearly all actives have a fitted effect of over 40% in size
Procedure, shortened: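 Confirmation of primary-screen follow-ups in a qHTS format. Substrate cleavage by Tdp1 (1 nM) of a 3'-phosphotyrosine-FITC, 5'-biotin oligo (15 nM) was monitored as decreased AlphaScreen signal after a 5 min room-temperature reaction.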

[18] = molecular target: Thioredoxin reductase 1, cytoplasmic (Rattus norvegicus) (UniProt O89049); assay: qHTS Assay for Inhibitors of Mammalian Selenoprotein Thioredoxin Reductase 1 (TrxR1) (AID 488773); conditions: Potency: inhibition;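 further: drop in NADPH fluorescence over an 8 min run after selenite addition; series mostly up to about 57 µM; nearly all actives have a fitted effect of over 40% in size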
Procedure, shortened: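 Steps: enzyme (90 nM) plus NADPH (400 uM final), 5 min at ~22 deg C; compound added, 15 min; selenite (400 uM final) added; fluorescence followed for 8 min. Concentration-response curves derived from the normalized delta values.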

Sequence of ATPase family AAA domain-containing protein 5 (Homo sapiens) (Q96QE3 whole entry, looked up, the tested form may be a part): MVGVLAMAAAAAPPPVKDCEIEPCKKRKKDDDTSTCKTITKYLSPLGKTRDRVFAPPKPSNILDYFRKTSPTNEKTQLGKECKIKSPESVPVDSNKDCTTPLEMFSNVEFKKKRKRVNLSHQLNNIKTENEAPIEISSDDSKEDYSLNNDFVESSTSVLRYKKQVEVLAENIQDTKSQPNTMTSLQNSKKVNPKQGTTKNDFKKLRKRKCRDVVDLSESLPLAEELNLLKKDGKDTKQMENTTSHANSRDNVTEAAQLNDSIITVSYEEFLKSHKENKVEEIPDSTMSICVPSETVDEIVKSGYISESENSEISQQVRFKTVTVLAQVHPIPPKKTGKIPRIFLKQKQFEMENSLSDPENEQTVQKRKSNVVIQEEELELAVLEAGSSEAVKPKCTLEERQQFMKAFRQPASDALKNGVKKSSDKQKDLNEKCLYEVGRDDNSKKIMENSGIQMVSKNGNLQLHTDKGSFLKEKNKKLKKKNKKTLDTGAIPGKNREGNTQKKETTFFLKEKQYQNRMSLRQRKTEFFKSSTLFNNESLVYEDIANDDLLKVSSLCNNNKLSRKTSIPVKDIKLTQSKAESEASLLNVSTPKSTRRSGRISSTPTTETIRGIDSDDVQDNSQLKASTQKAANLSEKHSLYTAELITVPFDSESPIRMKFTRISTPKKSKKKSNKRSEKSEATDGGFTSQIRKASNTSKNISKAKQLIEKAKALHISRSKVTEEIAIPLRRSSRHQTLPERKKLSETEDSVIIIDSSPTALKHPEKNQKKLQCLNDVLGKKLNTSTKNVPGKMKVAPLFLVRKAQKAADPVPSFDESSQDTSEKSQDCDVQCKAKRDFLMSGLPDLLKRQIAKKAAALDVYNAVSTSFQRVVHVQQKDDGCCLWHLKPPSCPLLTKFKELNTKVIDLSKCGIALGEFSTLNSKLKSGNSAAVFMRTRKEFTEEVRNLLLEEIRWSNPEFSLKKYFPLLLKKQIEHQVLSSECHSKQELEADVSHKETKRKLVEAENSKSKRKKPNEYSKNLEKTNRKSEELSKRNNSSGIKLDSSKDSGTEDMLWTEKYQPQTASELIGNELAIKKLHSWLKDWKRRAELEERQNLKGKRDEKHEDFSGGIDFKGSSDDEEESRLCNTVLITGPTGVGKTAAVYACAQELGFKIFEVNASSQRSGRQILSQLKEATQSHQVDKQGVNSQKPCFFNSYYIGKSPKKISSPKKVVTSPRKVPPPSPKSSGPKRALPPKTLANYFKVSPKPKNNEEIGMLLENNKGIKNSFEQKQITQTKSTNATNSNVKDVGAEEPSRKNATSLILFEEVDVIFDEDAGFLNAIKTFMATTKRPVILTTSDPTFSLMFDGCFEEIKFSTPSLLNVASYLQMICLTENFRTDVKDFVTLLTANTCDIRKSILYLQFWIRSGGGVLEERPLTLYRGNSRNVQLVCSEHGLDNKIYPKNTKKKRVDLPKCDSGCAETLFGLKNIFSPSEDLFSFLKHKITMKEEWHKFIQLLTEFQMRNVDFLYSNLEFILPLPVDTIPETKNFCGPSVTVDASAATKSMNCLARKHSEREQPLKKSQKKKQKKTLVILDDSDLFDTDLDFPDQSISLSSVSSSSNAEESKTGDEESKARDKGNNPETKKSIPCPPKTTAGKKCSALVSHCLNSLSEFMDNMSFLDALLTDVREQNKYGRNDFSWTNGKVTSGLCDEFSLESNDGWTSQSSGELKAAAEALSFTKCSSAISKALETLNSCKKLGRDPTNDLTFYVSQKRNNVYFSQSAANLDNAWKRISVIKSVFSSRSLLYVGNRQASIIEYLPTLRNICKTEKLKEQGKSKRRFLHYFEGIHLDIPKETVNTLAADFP
Sequence of Thyrotropin receptor (Homo sapiens) (P16473 whole entry, looked up): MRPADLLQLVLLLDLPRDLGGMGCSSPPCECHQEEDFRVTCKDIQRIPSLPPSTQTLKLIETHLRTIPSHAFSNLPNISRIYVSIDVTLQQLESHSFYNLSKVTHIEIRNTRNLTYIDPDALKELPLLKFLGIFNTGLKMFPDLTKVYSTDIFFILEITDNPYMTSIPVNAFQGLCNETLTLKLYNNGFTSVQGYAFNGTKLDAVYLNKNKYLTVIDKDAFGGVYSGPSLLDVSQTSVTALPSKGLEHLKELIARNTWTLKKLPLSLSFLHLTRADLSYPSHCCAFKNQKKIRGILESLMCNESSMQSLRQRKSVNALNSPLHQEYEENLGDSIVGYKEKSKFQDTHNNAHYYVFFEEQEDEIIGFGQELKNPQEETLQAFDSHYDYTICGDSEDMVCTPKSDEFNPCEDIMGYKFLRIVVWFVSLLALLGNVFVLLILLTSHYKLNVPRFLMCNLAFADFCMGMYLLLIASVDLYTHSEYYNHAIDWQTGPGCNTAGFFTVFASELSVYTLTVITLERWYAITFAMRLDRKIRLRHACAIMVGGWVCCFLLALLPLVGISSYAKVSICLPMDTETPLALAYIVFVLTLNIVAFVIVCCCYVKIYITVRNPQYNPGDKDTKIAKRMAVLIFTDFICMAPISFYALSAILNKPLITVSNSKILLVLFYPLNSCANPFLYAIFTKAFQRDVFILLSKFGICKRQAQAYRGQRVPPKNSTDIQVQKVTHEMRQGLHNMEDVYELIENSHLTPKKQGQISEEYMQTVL
Sequence of Transient receptor potential cation channel subfamily V member 1 (Homo sapiens) (Q8NER1 whole entry, looked up): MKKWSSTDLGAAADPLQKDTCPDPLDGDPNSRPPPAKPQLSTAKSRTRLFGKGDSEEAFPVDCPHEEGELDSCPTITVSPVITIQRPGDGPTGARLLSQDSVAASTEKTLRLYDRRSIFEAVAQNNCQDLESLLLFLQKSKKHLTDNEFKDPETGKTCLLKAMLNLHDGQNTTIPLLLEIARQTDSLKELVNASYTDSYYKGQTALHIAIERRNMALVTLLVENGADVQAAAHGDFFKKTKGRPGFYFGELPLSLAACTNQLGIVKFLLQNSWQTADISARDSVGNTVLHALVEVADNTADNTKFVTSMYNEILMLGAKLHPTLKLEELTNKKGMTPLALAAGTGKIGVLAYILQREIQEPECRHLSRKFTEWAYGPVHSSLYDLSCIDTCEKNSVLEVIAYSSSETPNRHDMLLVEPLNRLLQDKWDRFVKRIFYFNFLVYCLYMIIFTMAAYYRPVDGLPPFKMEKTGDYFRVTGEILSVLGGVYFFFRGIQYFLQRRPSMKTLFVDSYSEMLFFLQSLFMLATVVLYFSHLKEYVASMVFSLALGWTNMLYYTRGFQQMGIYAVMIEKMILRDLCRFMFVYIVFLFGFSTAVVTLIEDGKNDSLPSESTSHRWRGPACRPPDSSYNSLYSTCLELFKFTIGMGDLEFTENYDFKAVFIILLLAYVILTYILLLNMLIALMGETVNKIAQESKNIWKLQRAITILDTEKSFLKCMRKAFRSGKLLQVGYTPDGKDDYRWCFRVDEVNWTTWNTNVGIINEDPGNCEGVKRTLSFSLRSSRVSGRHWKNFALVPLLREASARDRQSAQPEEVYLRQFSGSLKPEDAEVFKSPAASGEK
Sequence of Flap endonuclease 1 (Homo sapiens) (P39748 whole entry, looked up): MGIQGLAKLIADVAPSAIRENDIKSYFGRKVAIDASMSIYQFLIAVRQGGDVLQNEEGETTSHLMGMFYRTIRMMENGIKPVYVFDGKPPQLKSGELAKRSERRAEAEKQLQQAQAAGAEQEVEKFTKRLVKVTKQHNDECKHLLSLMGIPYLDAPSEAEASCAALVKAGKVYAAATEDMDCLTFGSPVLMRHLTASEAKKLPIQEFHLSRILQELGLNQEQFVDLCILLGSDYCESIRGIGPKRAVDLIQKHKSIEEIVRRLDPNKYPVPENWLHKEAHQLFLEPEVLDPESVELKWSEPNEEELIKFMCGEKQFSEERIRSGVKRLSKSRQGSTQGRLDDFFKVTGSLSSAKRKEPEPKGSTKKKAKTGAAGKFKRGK
Sequence of D(1A) dopamine receptor (Homo sapiens) (P21728 whole entry, looked up): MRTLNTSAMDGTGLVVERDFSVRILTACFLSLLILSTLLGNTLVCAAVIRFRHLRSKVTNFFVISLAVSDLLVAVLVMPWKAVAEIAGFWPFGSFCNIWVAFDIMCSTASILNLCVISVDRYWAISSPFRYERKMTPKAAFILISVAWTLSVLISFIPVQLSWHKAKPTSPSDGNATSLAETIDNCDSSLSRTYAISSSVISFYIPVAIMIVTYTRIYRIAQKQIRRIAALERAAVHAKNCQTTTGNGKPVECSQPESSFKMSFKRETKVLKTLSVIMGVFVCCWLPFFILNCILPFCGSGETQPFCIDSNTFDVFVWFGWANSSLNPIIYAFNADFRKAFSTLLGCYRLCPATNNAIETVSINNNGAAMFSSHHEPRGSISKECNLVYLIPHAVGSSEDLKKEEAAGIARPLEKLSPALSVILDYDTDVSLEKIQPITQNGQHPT
Sequence of Thioredoxin reductase 1, cytoplasmic (Rattus norvegicus) (O89049 whole entry, looked up): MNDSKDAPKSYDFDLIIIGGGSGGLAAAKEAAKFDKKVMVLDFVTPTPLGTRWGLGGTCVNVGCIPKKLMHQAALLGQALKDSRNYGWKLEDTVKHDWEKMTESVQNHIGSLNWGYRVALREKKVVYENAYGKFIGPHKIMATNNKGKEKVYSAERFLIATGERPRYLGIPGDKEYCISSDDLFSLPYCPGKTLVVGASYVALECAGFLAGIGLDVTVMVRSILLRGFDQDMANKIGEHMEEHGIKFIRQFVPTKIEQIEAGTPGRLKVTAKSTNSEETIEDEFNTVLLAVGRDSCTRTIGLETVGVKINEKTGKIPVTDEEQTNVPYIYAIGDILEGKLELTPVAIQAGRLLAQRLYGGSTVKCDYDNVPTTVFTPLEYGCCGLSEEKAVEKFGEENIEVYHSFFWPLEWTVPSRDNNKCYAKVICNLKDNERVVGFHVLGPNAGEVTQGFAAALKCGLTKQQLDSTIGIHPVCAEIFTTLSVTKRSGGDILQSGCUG
Sequence of Chromobox protein homolog 1 (Homo sapiens) (P83916 whole entry, looked up): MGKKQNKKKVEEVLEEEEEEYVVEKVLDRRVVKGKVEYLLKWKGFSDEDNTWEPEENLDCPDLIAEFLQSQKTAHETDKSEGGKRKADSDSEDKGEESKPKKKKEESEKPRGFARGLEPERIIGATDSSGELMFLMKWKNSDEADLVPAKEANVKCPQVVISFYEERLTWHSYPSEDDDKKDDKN

Structure (SMILES) | outcome [1] | Potency [2] | Potency [3] | outcome [4] | Potency [5] | Potency [6] | outcome [7] | outcome [8] | outcome [9] | Potency [10] | Potency [11] | Potency [12] | Potency [13] | Potency [14] | activation [15] | Potency [16] | Potency [17] | Potency [18]
Cc1nc(N=Nc2ccc(C(=O)O)cc2)c(COP(=O)(O)O)c(C=O)c1O | inactive | inactive | inactive | inactive | inactive | 50.1 µM (active) | inactive | inactive | inactive | inactive | inactive | inactive | inactive | inactive | 0.125% | – | – | –
NC(=O)c1cc[n+](CC2=C(C(=O)O)N3C(=O)[C@@H](NC(=O)[C@@H](c4ccccc4)S(=O)(=O)[O-])[C@H]3SC2)cc1 | inactive | inactive | inactive | inactive | inactive | – | inactive | inactive | inactive | inactive | inactive | inactive | inactive | inactive | 13.1% | inactive | 4.47 µM (active) | –
CCCCCCCCCCCCCCC[C@H](O)[C@H](N)CO | inactive | inactive | inactive | inactive | inactive | 89.1 µM (active) | inactive | inactive | inactive | inactive | inactive | inactive | inactive | inactive | 1.44% | – | – | inactive
Cc1ccccc1/C=C/C1=NCCN1 | inactive | – | inactive | inactive | inactive | inactive | inactive | – | inactive | inactive | inactive | 12.6 µM (active) | inactive | inactive | 0.5% | inactive | – | inactive
C/C(=C\c1ccc(C(=O)O)cc1)c1ccc2c(c1)C(C)(C)CCC2(C)C | inactive | inactive | inactive | inactive | inactive | inactive | inactive | inactive | inactive | inactive | inactive | inactive | inactive | inactive | – | inactive | – | –
N[C@@H](Cc1c[nH]c2ccccc12)C(=O)O | inactive | inactive | inactive | inactive | inactive | inactive | inactive | – | inactive | inactive | inactive | inactive | – | inactive | -0.125% | inactive | – | –
CNc1ncnc2c1ncn2[C@H]1C[C@H](OP(=O)(O)O)[C@@H](COP(=O)(O)O)O1 | inactive | inactive | inactive | inactive | inactive | inactive | inactive | inactive | inactive | inactive | inactive | inactive | inactive | inactive | – | – | – | inactive
Oc1ccc(Cn2cc[nH]c2=S)cc1 | inactive | inactive | inactive | inactive | inactive | – | inactive | inactive | inactive | inactive | inactive | inactive | inactive | inactive | 1.06% | – | – | inactive
NCCNS(=O)(=O)c1cccc2c(Cl)cccc12 | inactive | – | – | inactive | inactive | inactive | inactive | – | inactive | inactive | inactive | inactive | inactive | inactive | 2.62% | inactive | – | inactive

From PubChem BioAssay (NCATS)
